In PubChem BioAssay AID1851 (National Center for Advancing Translational Sciences (NCATS), 2009):
Screen size: about 16,000 compounds; about 5,800 (36%) were called active. Inconclusive results (about 23%) are left out. Calls follow the shape of the dose curve; as a rule, active = well fitted curve in the direction sought with a large enough effect; inconclusive = small, poorly fitted or top-dose-only effect, or effect the other way; inactive = no such curve, though single readings can be large or run the other way. Some of the results follow.

biological target: Cytochrome P450 2C19 (Homo sapiens) (UniProt P33261); experiment: Cytochrome panel assay with activity outcomes; details: recombinant CYP, pro-luciferin dealkylation, luminescence, p450-cyp2c19; series mostly up to 57.1 µM; activity, negative = inhibition: at the top concentration
% is scaled to controls: 0 for no effect and ±100 for the full control effect.

Chain of Cytochrome P450 2C19 (Homo sapiens) (P33261 whole entry, looked up): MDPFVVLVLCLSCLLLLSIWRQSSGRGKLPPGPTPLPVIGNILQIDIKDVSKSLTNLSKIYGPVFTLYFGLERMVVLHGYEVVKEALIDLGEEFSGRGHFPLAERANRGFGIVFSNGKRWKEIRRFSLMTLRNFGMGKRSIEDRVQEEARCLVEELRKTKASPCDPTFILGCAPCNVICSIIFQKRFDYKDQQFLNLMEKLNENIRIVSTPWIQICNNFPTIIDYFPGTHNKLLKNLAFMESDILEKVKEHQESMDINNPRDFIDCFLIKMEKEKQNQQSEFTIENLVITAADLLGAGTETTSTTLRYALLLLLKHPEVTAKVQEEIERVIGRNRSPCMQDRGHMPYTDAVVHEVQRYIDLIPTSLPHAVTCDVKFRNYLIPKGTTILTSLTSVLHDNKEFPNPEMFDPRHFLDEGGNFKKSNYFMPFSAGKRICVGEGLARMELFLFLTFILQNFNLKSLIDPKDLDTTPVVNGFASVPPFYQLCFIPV

AC50, active:
COc1ccc(S(=O)(=O)N2CC3CCCN3c3ccc(C(F)(F)F)cc32)cc1 (configuration not stated) 0.562 µM
Cc1ccc(N=CC2=C(O)CC(c3ccco3)CC2=O)cc1 (configuration not stated) 7.94 µM
CCCOc1ccc(/C=C/C(=O)Nc2ccc([N+](=O)[O-])cc2C)cc1OC 3.98 µM
CC1(C)CC(NCc2ccc3c(c2)OCO3)CCO1 (configuration not stated) 11.2 µM
COC(=O)c1[nH]c2cc(OC)ccc2c1NC(=O)c1ccc2c(c1)OCO2 10 µM
CN1CCN(/C=N/C2=C(C#N)C(c3ccccc3)C3=C(CC(C)(C)CC3=O)O2)CC1 (configuration not stated) 20 µM
COc1ccc(C(C(=O)NC2CCCCC2)N(C(=O)c2sc(C)nc2C)c2ccc(OC)cc2)cc1 (configuration not stated) 14.1 µM
COc1ccc(C(=O)NC(=S)NCc2ccccc2)cc1 5.01 µM
CCOc1ccc(N2CC(C(=O)NCc3cccc(C)c3)CC2=O)cc1 (configuration not stated) 7.94 µM
CCCOc1ccccc1C1CC(=O)NC(C)=C1C(=O)OCC(C)C (configuration not stated) 1.41 µM
COc1ccc([N+](=O)[O-])cc1NC(=O)CC(C)c1ccccc1 (configuration not stated) 3.55 µM
C[C@@H](C(=O)Nc1ccc2ccccc2c1)[C@@H]1C[C@@]1(C)[C@@H](NC(=O)OCc1ccccc1)c1ccccc1 3.16 µM
Cc1ccc(C(=O)NC(=S)Nc2ccc(S(=O)(=O)N3CCN(C)CC3)cc2)cc1 15.8 µM
CCOC(=O)c1cc2c(ccn2C)n1CC(=O)N1CCCC(C)C1 (configuration not stated) 8.91 µM
O=C(NC1(C(F)(F)F)NC(=O)N(Cc2cccnc2)C1=O)c1ccccc1 (configuration not stated) 15.8 µM
Cn1c(-c2sc(=S)n(-c3ccccc3)c2N)nc2ccccc21 1.41 µM
Cc1ccc(OCCOCCn2ccnc2)c(Br)c1 0.0158 µM
O=C(CSCc1ccccc1Cl)NN1C(=O)c2ccccc2C1=O 10 µM
Cc1ccc(S(=O)(=O)N(CC(=O)NCCC2=CCCCC2)Cc2ccccc2F)cc1 4.47 µM
COc1ccccc1CNc1ccnc(-c2cccc(C#N)c2)n1 3.98 µM
OCCN(Cc1ccccc1)Cc1cccc(Cl)c1Cl 0.282 µM
NC(N)=Nc1nc(CCN2C(=O)c3ccccc3C2=O)cs1 2.82 µM
CC(=O)N1CCc2cc(Br)cc(S(=O)(=O)N3CCN(C(=O)c4ccco4)CC3)c21 4.47 µM
CCCC[C@@H]1C[C@H]1C(NC(=O)c1cccs1)c1ccccc1C(F)(F)F (some centres not stated) 0.631 µM
COC(=O)CSC1=C(C#N)C(c2cccc(F)c2)CC(=O)N1 (configuration not stated) 11.2 µM
Cc1ccc(C(CC(=O)c2ccco2)SCCO)cc1 (configuration not stated) 2.82 µM
CCCn1nc(C(=O)NCC(C)(C)N2CCOCC2)c2ccccc2c1=O 17.8 µM
CC(=O)N1CCC2(CCCN(c3cccc(-c4ccccc4)c3)C2)CC1 15.8 µM
Cc1[nH]nc2nc(SCC(=O)NCC3CCCO3)n(-c3ccc(Br)cc3)c(=N)c12 (configuration not stated) 11.2 µM
COc1ccc(Nc2ncnc3sc(-c4ccccc4)cc23)cc1 3.16 µM
COc1cccc(Cn2c(=O)c(CCc3ccccc3)nc3cnc(N4CCNCC4)nc32)c1 25.1 µM
O=C(NC(=S)Nc1cccc(Cl)c1N1CCCCC1)c1ccco1 6.31 µM
Cc1c(C=O)c2ccccn2c1C(=O)c1ccncc1 1.78 µM
Cc1ccc2cc3cc(C(=O)N4CCCCC4C)oc3nc2c1 (configuration not stated) 14.1 µM
Cc1cc(=O)oc(C)c1C(=O)N1CCCCC1 4.47 µM
CC1=c2c(oc3cc(O)c(Nc4c(C)cc(O)cc4O)c(C)c23)=CC(=O)C1=Nc1c(C)cc(O)cc1O 3.16 µM

activity, negative = inhibition, inactive:
Cc1cc2c(cc1S(N)(=O)=O)S(=O)(=O)CCC2 13.4% [at 25.6 µM]
COCCCNC(=O)CCC(=O)Nc1ccc2nc(N3CCOCC3)cc(C)c2c1 30.1%
Cc1ccccc1C(=O)NNC(=O)c1ccc(F)cc1 -21.3%
O=C(c1cc(C(F)(F)F)cc(C(F)(F)F)c1)N1CCC[C@@]2(CCN(c3ccncc3)C2)C1 0.411%
O=C1CCCC=C1[C@@H](O)C1CCCCC1 19.2% [at 11.4 µM]
CCC(=O)NC(NCC1CCCO1)C(Cl)(Cl)Cl (configuration not stated) -28.2%
CCCC[C@]1(C2CCCC2)Cc2cc(OCC(=O)O)c(Cl)c(Cl)c2C1=O 14.2%
COc1nc(Cl)nc(Cl)c1Cl (tested in a mixture with another compound) -12.4% [at 11.4 µM]
NC(=O)N[C@H]1NC(=O)NC1=O -5.57% [at 25.6 µM]
CC(Oc1ccc(O)cc1)(P(=O)(O)O)P(=O)(O)O 29%
CCC(=O)[C@@]1(C)[C@H](C)C[C@@H]2[C@@H]3CCC4=CC(=O)C=C[C@@]4(C)[C@H]3[C@H](O)C[C@]21C -27.9% [at 25.6 µM]
Cc1ccc(-n2c(SCc3ccc([N+](=O)[O-])cc3)nc3ccccc3c2=O)cc1 -12.2%
Nc1nnc(CC(=O)N/N=C/c2cccc([N+](=O)[O-])c2)s1 -11.2%
O=[N+]([O-])c1ccc(/C=N/Nc2cc(Cl)nc(-c3ccccc3)n2)cc1 17.3%
COc1ccc(NC(=O)N2CCCC3(CCN(C(=O)c4csnn4)CC3)C2)cc1 -7.72%
NC(N)=NC[C@@H]1COC2(CCCCC2)O1 0.253% [at 25.6 µM]
CN1CCN(CC(=O)N2c3ccccc3Sc3cc4ccccc4cc32)CC1 -1.84% [at 11.4 µM]
COCC(=O)N1CCN(c2ccc([N+](=O)[O-])cc2)CC1 -7.34%
CC[N+](CC)(CC)CC -13.4%
COc1ccc(S(=O)(=O)NCCC(=O)NCc2ccc(F)cc2)cc1 -27.1%
O=c1c2ccccc2nc2n1CCC2 -19.1%
C(=N/Nc1nnc2c(n1)[nH]c1ccccc12)/c1cccnc1 -3.42% [at 11.4 µM]
Cc1c(/C=N/NC(=O)c2ccc3c(c2)OCO3)cnn1C -22.6%
CCn1c(CCCc2nc3c([nH]2)c(=O)n(C)c(=O)n3C)nc2c1c(=O)n(C)c(=O)n2C 2.28% [at 11.4 µM]
CSc1ncnc2c1ncn2[C@@H]1O[C@@H](CO)[C@H](O)O[C@@H]1O 41% [at 11.4 µM]
COCC(=O)N1CCC2(CCCN(c3ccncc3)C2)CC1 -23.3%
O=S(=O)(O)c1ccc(N=Nc2ccccc2)cc1 6.93% [at 11.4 µM]
CCCc1c(-c2ccc(O)cc2)nn(-c2ccc(O)cc2)c1-c1ccc(O)cc1 38.6%
NC(=S)NCCC[C@@H](N)C(=O)O -37.7%
CN(C)c1nc2c(c(=O)[nH]c(=O)n2C)n1Cc1ccccc1Br -18.6%
CCCCNC(=O)NC1C(NC(=O)NCCCC)N(C)C(=O)N1C (configuration not stated) -13.7%
